40 sequences from the supplement of paper PMC6555819 can be followed below.

One assay deals with FXR:RXRa (NR concentration 270 nM, RXRa partner concentration 90 nM). Briefly: PBM binding z-score (relative to random genomic background probes); higher = stronger binding; sequences stand for … in GC…GCGATTGACAGCGTAGAATGAAGG
The essentials: (§1)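 The probes on custom Agilent 4×180K protein-binding microarrays were double-stranded, with 34-nt variable regions bearing direct-repeat seeds, single-nucleotide variants, half-site ablations and random human genomic background sequences. Incubation lasted 1 h with ligand-free nuclear receptor dimers in PBS pH 7.4, 2% milk, 0.02% Triton X-100, 1 mM DTT, 0.2 mg/mL BSA and 0.4 mg/ml salmon testes DNA. Antibodies against each partner (one per run) detected bound dimers, and fluorescence scans were regression-normalized. Binding z-scores take the random background probes as reference.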
GCATATAGGTAATACAAGGTAAAAGTCCGATTGT showed a PBM binding z-score of 1.02.

For the sequence ACTCGGAGGAGAAAGGTCAGAGCTACGCCAGTGA, the PBM binding z-score was 2.6.

As to CCTTACTGGTCACTGACAGGTTATAGCATTTGGA, the PBM binding z-score stood at 0.509.

ATCTCTAGGGAAAAGTTCAGTGAATCCCGAGGAT yielded a PBM binding z-score of -0.0297.

Turning to TCACGGAGGACACGAAGGTCAGAGCTTTCCAGAG, the PBM binding z-score stood at 1.21.

In the case of CGTACTAGGTCAGAACAGGACAGTGAAGGATGAT, the PBM binding z-score was 1.43.

CGAACTAGGTTAAGGACAGTGAATCTCCGCACGC had a PBM binding z-score of 0.447.

For TCAGACAGGTGAAGGTAACTCTGGTACGCAGTCG, the PBM binding z-score is 0.419.

The sequence TAGCCTAGATCATGCGGGCCAGTATAGTGTCGGC yielded a PBM binding z-score of -2.92.

Consider AATACAGGGTCATCGTAGGCAAGAGTACGCACAG, for which the PBM binding z-score amounted to 7.68.

For the sequence ATCTCTAGGTCAGACTCAGTTCAGTGAAGAACGC, the PBM binding z-score worked out at 2.16.

Consider CCAGACAGGTGAGTAGGTAACTCAGCCTCGATTA, for which the PBM binding z-score turned out to be 0.327.

As to TCTGCTAGCTCAGTTGGTCAGCTAACGAGCTGCC, the PBM binding z-score is -1.44.

Sequence CTACCAAGGTGAACAAGCTCGTTGATTACTATTC returned a PBM binding z-score of 0.329.

CCGATTGGGGCAGAAAGGTTACCATACCATCCGG gave a PBM binding z-score of 0.261.

ATATGTAGATTACATCCGGGTCATTCAGGCTATG displayed a PBM binding z-score of 1.18.

CCTCGGAGGACATAAGGTCAGAGCTGTCCGCTTT gave a PBM binding z-score of 2.39.

TCTTGTAGATCAAGCTGGTTAAGAAAGCCTGAGT gave a PBM binding z-score of -0.0681.

Sequence AGAATGAGTTTAAGATCAGGGAAACAGAATACAT had a PBM binding z-score of -0.0291.

Regarding ATACCAAGGTGATCGTGAGGTCGTTGAGACTAAC, the PBM binding z-score turned out to be 1.86.

Regarding GCTCGGAGGACATGGTCAGAGCTTTGTCCGTAGA, the PBM binding z-score was -0.823.

Consider CCGAGTAGGTTATGGGGCATACAGGCAACGGTGA, for which the PBM binding z-score stood at 0.216.

The sequence CGTCCAAGGTCAAAGGTCAGTTAAGAGATGACGG displayed a PBM binding z-score of 8.43.

Turning to CTAGCAAGGTGAACAAGGTCGTTGATTACTATTC, the PBM binding z-score was 1.2.

Sequence ACAGACAGGTGATGATGGTAACTCAGGCTATCAT had a PBM binding z-score of 0.142.

In turn, CAAACTAGGTCACAGAGGTCCAAGTCCGTGCGTA yielded a PBM binding z-score of 4.06.

For the sequence TAGCCTTGGTCATGCGGGCCAGTATAGTGTCGGC, the PBM binding z-score is -0.908.

In turn, CCAGACAGGTGAATGGTAACTCAGTCTGGTACGC gave a PBM binding z-score of -0.448.

Regarding GCTGATAGGTCAACTGATGGTCAGCTAAAGCTCG, the PBM binding z-score was 5.47.

Consider AGAACGAGGGCCCGCTGAGTTGATAGCAGAGTAG, for which the PBM binding z-score is -0.807.

Turning to ATATGTAGGTTACGGGTCATTCAGGTTGGTTCGC, the PBM binding z-score is 3.73.

On to CCTCCAAGGTCAATGCTAGGTCAGTGAAAGCATT, for which the PBM binding z-score worked out at 6.43.

With CCTCGGAGGAAAGAAGGTCAGAGCTGTCCGCTTT, the PBM binding z-score was 0.768.

ACTACCAGGCCAAGGGTCACTCAAGATTAGTCCG registered a PBM binding z-score of 2.84.

Consider CCGACTGGGGCATAAGGTTAGCATAAGCCAGCCC, for which the PBM binding z-score was -0.404.

With TCTTGTAGATCAAAGGTTAAGATAGCCGAAGCCT, the PBM binding z-score is 1.76.

ACTATTTGGTCAGCTGAGGTCACACACAATTCGG came in with a PBM binding z-score of 3.54.

Sequence CGTTAAAGTTCAACTAAGGTAACGTAAAGCACGC yielded a PBM binding z-score of 7.01.

The sequence AGTCAATGTTCACTAGGTAACGTAAGATTCAGCT came in with a PBM binding z-score of -0.318.

Regarding AGTCAAAGTTCACTAGTTAACGTAAGATTCAGCT, the PBM binding z-score is 5.06.

For a further assay, the system named is LXRa:RXRa (NR concentration 270 nM, RXRa partner concentration 90 nM). The assay is described as above. The essentials:
as §1
On to GCATATAGGTAATACAAGGTAAAAGTCCGATTGT, for which the PBM binding z-score stood at 0.511.

The sequence ACTCGGAGGAGAAAGGTCAGAGCTACGCCAGTGA showed a PBM binding z-score of 3.16.

The sequence CCTTACTGGTCACTGACAGGTTATAGCATTTGGA yielded a PBM binding z-score of 0.779.

Sequence ATCTCTAGGGAAAAGTTCAGTGAATCCCGAGGAT yielded a PBM binding z-score of 0.401.

TCACGGAGGACACGAAGGTCAGAGCTTTCCAGAG: the PBM binding z-score came to 1.07.

Regarding CGTACTAGGTCAGAACAGGACAGTGAAGGATGAT, the PBM binding z-score is 1.05.

Consider CGAACTAGGTTAAGGACAGTGAATCTCCGCACGC, for which the PBM binding z-score amounted to 0.377.

In turn, TCAGACAGGTGAAGGTAACTCTGGTACGCAGTCG displayed a PBM binding z-score of 2.39.

The sequence TAGCCTAGATCATGCGGGCCAGTATAGTGTCGGC showed a PBM binding z-score of -1.33.

Take AATACAGGGTCATCGTAGGCAAGAGTACGCACAG: the PBM binding z-score was 6.03.

For ATCTCTAGGTCAGACTCAGTTCAGTGAAGAACGC, the PBM binding z-score stood at 3.65.

CCAGACAGGTGAGTAGGTAACTCAGCCTCGATTA: the PBM binding z-score was 0.14.

The sequence TCTGCTAGCTCAGTTGGTCAGCTAACGAGCTGCC had a PBM binding z-score of -1.29.

In the case of CTACCAAGGTGAACAAGCTCGTTGATTACTATTC, the PBM binding z-score was 0.121.

Turning to CCGATTGGGGCAGAAAGGTTACCATACCATCCGG, the PBM binding z-score came to 0.61.

The sequence ATATGTAGATTACATCCGGGTCATTCAGGCTATG showed a PBM binding z-score of 1.51.

In the case of CCTCGGAGGACATAAGGTCAGAGCTGTCCGCTTT, the PBM binding z-score was 2.6.

TCTTGTAGATCAAGCTGGTTAAGAAAGCCTGAGT gave a PBM binding z-score of -0.116.

For AGAATGAGTTTAAGATCAGGGAAACAGAATACAT, the PBM binding z-score is -0.0527.

ATACCAAGGTGATCGTGAGGTCGTTGAGACTAAC came in with a PBM binding z-score of 1.27.

As to GCTCGGAGGACATGGTCAGAGCTTTGTCCGTAGA, the PBM binding z-score was -0.697.

Turning to CCGAGTAGGTTATGGGGCATACAGGCAACGGTGA, the PBM binding z-score stood at 0.557.

The sequence CGTCCAAGGTCAAAGGTCAGTTAAGAGATGACGG came in with a PBM binding z-score of 6.95.

Turning to CTAGCAAGGTGAACAAGGTCGTTGATTACTATTC, the PBM binding z-score was 1.17.

As for ACAGACAGGTGATGATGGTAACTCAGGCTATCAT, the PBM binding z-score was -0.0671.

Sequence CAAACTAGGTCACAGAGGTCCAAGTCCGTGCGTA gave a PBM binding z-score of 3.27.

In turn, TAGCCTTGGTCATGCGGGCCAGTATAGTGTCGGC showed a PBM binding z-score of -1.14.

The sequence CCAGACAGGTGAATGGTAACTCAGTCTGGTACGC gave a PBM binding z-score of -0.493.

GCTGATAGGTCAACTGATGGTCAGCTAAAGCTCG: the PBM binding z-score was 4.76.

Sequence AGAACGAGGGCCCGCTGAGTTGATAGCAGAGTAG yielded a PBM binding z-score of -1.1.

ATATGTAGGTTACGGGTCATTCAGGTTGGTTCGC: the PBM binding z-score stood at 3.96.

As for CCTCCAAGGTCAATGCTAGGTCAGTGAAAGCATT, the PBM binding z-score came out at 5.53.

CCTCGGAGGAAAGAAGGTCAGAGCTGTCCGCTTT returned a PBM binding z-score of 1.38.

Sequence ACTACCAGGCCAAGGGTCACTCAAGATTAGTCCG gave a PBM binding z-score of 3.11.

Take CCGACTGGGGCATAAGGTTAGCATAAGCCAGCCC: the PBM binding z-score was -0.371.

TCTTGTAGATCAAAGGTTAAGATAGCCGAAGCCT yielded a PBM binding z-score of 2.11.

In turn, ACTATTTGGTCAGCTGAGGTCACACACAATTCGG showed a PBM binding z-score of 3.48.

CGTTAAAGTTCAACTAAGGTAACGTAAAGCACGC: the PBM binding z-score turned out to be 6.26.

Sequence AGTCAATGTTCACTAGGTAACGTAAGATTCAGCT showed a PBM binding z-score of -0.205.

The sequence AGTCAAAGTTCACTAGTTAACGTAAGATTCAGCT yielded a PBM binding z-score of 5.13.
